Data: PubChem BioAssay (NCI)
“And” between values parts separate entries of the source, which are not always exact repeats. Identical values can stand only once. About 83,000 compounds went through this panel and 20% of them were active in at least one assay; those are over-represented in the sample as a whole.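 Interpretation: 100, growth as untreated; towards 0, rising growth inhibition; 0, no net growth; 0 to -100, cell death. Compounds scoring below 10 were considered active.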 The source made the active and inactive calls.

system: SK-OV-3 ovarian; assay: NCI-60 one-dose screen, 48 h (100 = growth as untreated, 0 = no growth, -100 = all killed); conditions: 10 µM
Procedure: Growth inhibition of the SK-OV-3 human tumor cell line is measured as a screen for anti-cancer activity. Cells are grown in 96 well plates and exposed to the test compound for 48 hours. Compounds are tested at a single concentration, which is 10^-5 M for most compounds. The reported endpoint is percent growth (GI% or GIPRCNT), where numbers from 0 - 100% represent growth inhibition, and numbers from -100% - 0 represent cell death. For example, a value of 40 represents 60% growth inhibition. A value of 0 means no net growth occurred over the course of the experiment. A value of -40 indicates 40% of cells at the beginning of the experiment died by the end of the experiment. A value of -100 means all cells are dead at the end of the experiment.
NCI-60 Human Tumor Cell Lines Screen was performed using the standard one-dose NCI protocol, which is described in more detail at https://dtp.cancer.gov/discovery_development/nci-60/default.htm.
Compounds with GIPRCNT values below 10 were considered active. Activity score was based on GIPRCNT using the following formula: […]
Score is 0 for GIPRCNT values of 100 or above, 50 for GIPRCNT values of 0, and 100 for GIPRCNT values of -100.

| SMILES | growth |
| --- | --- |
| O=c1ccn2c(n1)OC1CC2OC1COC(c1ccccc1)(c1ccccc1)c1ccccc1 (stereo not given) | 101% (inactive) |

same assay, conditions: 10 µM unless noted

| SMILES | growth |
| --- | --- |
| CCOC(=O)C(N)Cc1cc(I)c(O)c(I)c1 (stereo not given) | 107% (inactive) and 96.6% (inactive) |
| COc1ccccc1OCC(O)CO (stereo not given) | 106% (inactive) and 121% (inactive) |
| ON=C(C1CCCCC1)C1CCCCC1 | 106% (inactive) |
| Cc1ccc(S(=O)(=O)n2ccnc2)cc1 | 123% (inactive) |
| COc1cc2oc3cc(=O)cc4oc(-c5ccccc5)cc(c2c2c1CCC(c1ccccc1)O2)c43 (stereo not given) | 92.8% (inactive) |
| O=C(c1ccncc1)c1c(Cc2ccccc2)ccc2ccccc12 | 120% (inactive) |
| CC(=O)Oc1cc(C)c(OC(C)=O)c(C)c1C | 125% (inactive) |
| CCn1c2ccc(N(C)C)cc2c2cc(N(C)C)ccc21 | 94.8% (inactive) |
| CSc1nc(N)c(N)c(N)n1 | 81.3% (inactive) |
| COc1cc([C@@H]2c3cc4c(cc3[C@H](O)[C@H]3COC(=O)[C@@H]23)OCO4)cc(OC)c1OC | 33% (inactive) and 3.05% (active) |
| Cc1cc2nc3ccc(=[N+](C)C)cc-3sc2cc1N | 8.62% (active) and 45.8% (inactive) |
| Cc1cc(O)c(C(C)C)cc1N=O | 96.4% (inactive) and 105% (inactive) |
| C(#CCN1CCOCC1)CCCN1CCOCC1 | 104% (inactive) and 106% (inactive) |
| CCOC(=O)C1=CC(=O)CC(C)(C)O1 | 108% (inactive) and 114% (inactive) |
| CC1=CC(=O)C=CC1=Nc1ccc(N(C)C)cc1 | 94.2% (inactive) and 71.8% (inactive) |
| O=c1[nH]c(=S)[nH]n1C(=S)n1[nH]c(=S)[nH]c1=O | 109% (inactive) |
| Cc1ccc([N+](=O)[O-])cc1Br | 96.4% (inactive) |
| Nc1ccccc1SC1CC(=O)N(c2ccc(I)cc2)C1=O (stereo not given) | 95.5% (inactive) |
| CCCCCCCCCCCCCCCCC(=O)O | 116% (inactive) |

| SMILES | growth |
| --- | --- |
| CCOC(=O)c1ccncc1 | 105% (inactive) |
| COC(=O)C(Cc1cn(C(C)=O)c2ccccc12)P(=O)(OC)OC (stereo not given) | 113% (inactive) |
| Cn1c(-c2ccccc2)cc(=O)cc1-c1ccccc1 | 92.4% (inactive) |
| Nc1c(S(=O)(=O)O)cc(Br)c2c1C(=O)c1ccccc1C2=O | 85.6% (inactive) and 102% (inactive) |
| CC(=O)Oc1cc(C(C)C)c(OCCN(C)C)cc1C | 115% (inactive) and 101% (inactive) |
| N#Cc1ccc(/C=C/C(=O)c2ccccc2)cc1 | 123% (inactive) and 106% (inactive) |
| CC(C)(C)C1CCC(=NO)CC1 (stereo not given) | 101% (inactive) |
| CC1NC(C)c2ccc3ccccc3c2O1 (stereo not given) | 106% (inactive) |
| CCOC(=O)NC(N)=O | 104% (inactive) and 114% (inactive) |
| O=C(O)c1ccc2c3ccc(C(=O)O)c4c(C(=O)O)ccc(c5ccc(C(=O)O)c1c25)c43 | 107% (inactive) |
| O=S(=O)(O)c1ccc2cc(O)ccc2c1 | 104% (inactive) |
| CC(C)=NOC(C)C(=O)O (stereo not given) | 115% (inactive) |
| O=C(Nc1ccccc1)OCC(CN1CCCCC1)OC(=O)Nc1ccccc1 (stereo not given) | 89.4% (inactive) and 93.8% (inactive) |
| Nc1c(Cl)cc2c(c1Br)C(=O)c1ccccc1C2=O | 84% (inactive) |
| CC(NC(=O)CCl)c1ccccc1 (stereo not given) | 102% (inactive) |
| COc1cc(C2c3cc4c(cc3C(OC(=O)C[n+]3ccccc3)C3COC(=O)C23)OCO4)cc(OC)c1OC (stereo not given) | 33% (inactive) |
| Cc1cc2ccccc2c2cc3ccccc3cc12 | 90.6% (inactive) |
| CC(=O)Nc1cscc1NC(C)=O | 103% (inactive) |
| COC(=O)CCOc1ccccc1 | 106% (inactive) |

same assay, conditions: 100 µM

| SMILES | growth |
| --- | --- |
| O=c1ccn2c(n1)OC1CC2OC1COC(c1ccccc1)(c1ccccc1)c1ccccc1 (stereo not given) | 70.9% (inactive) |
